Rows were chosen to be rich in hits. Some 6.5% of all compounds tested hit in one or more screens of this group.
HCMV inh: qHTS Assay for inhibitors of the human cytomegalovirus (HCMV). actives 4.5% (n = 410,000). activity change, negative = inhibition, % at 57.5 µM. HFF cells, HCMV-luciferase reporter, 72 h; hits give low values; in the data active means activity change below about -60%; inconclusive means no clear call, values can overlap the other calls; inactive means above about -39%
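Screen run at 2 compound doses on HFFs infected with reporter HCMV, MOI 1 PFU/cell. Luciferase activity from cell lysates at 72 h post infection gave inhibition relative to buffer-only and Salinomycin wells.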
Vaccinia mCherry: qHTS for Stage-Specific Inhibitors of Vaccinia Orthopoxvirus: mCherry Reporter Primary qHTS; Vaccinia virus mCherry reporter infection, fluorescence; Potency, µM (doses to about 36.5 µM), inactives show at the highest dose activity change, negative = inhibition, actives largely listed as inhibitors; actives 0.63% (n = 310,000); AID 720579, 2013; calls by dose curve; tested in A549 cells; further: potency means the concentration at half of the fitted maximal effect; nearly all actives have a fitted effect of over 35% in size
Lassa entry inh: qHTS for Inhibitors of binding or entry into cells for Lassa Virus; Lassa virus pseudotype entry inhibition, cell reporter; Potency, µM (titrated, usually from 37.9 µM), for inactives: at the highest dose activity change, negative = inhibition, most hits filed as inhibitors; actives 1.2% (n = 300,000); calls by dose curve; tested in HEK293 cells; further: potency means the concentration at half of the fitted maximal effect; nearly all actives have a fitted effect of over 50% in size
Vaccinia Venus: qHTS for Stage-Specific Inhibitors of Vaccinia Orthopoxvirus: Venus Reporter Primary qHTS; Vaccinia virus Venus reporter expression, fluorescence; Potency, µM (highest dose often 36.5 µM), inactives show top-dose activity change, negative = inhibition, usual class: inhibitors; actives 0.46% (n = 330,000); calls by dose curve; tested in A549 cells; further: potency means the concentration at half of the fitted maximal effect; nearly all actives have a fitted effect of over 30% in size
Marburg entry inh: qHTS for inhibitors of binding or entry into cells for Marburg Virus. Marburg virus pseudotyped entry inhibition, cell reporter. Potency, µM (highest dose often 37.8 µM), inactives show at the highest dose activity change, negative = inhibition, hits mostly inhibitors. actives 1.8% (n = 300,000); calls by dose curve; tested in HEK293 cells; further: potency means the concentration at half of the fitted maximal effect
FMDV inh: High Throughput Screening for Foot and Mouth Disease Virus Antivirals; FMDV antiviral cell-based qHTS; Potency, µM (doses to about 57.9 µM), for the others: at the highest dose activity change, negative = inhibition, hits mostly inhibitors; actives 1.2% (n = 410,000); calls by dose curve; tested in HEK293T cells; further: read-out not given here; potency means the concentration at half of the fitted maximal effect; nearly all actives have a fitted effect of over 45% in size
* hit, by the source's call; i = inactive; ? = inconclusive; · = not tested or not shown; ! = not confirmed by another sample; [ ] = another dose, or the depositor's remark. On the % scale 0 is the no-effect control and ±100 the full control effect.

SMILES | HCMV inh | Vaccinia mCherry | Lassa entry inh | Vaccinia Venus | Marburg entry inh | FMDV inh
COc1ccc(N=C2NC(=O)/C(=C/c3ccc(O)c(OC)c3)S2)cc1 | -64.1* | ? | 3.66µM* | 10.5% | ? | 1.8%
CC(C)(c1ccccc1)c1ccc(OCC(O)CNC2CCN(Cc3ccccc3)CC2)cc1 (centres undefined) | -113.5* | -12.8% | · | ? | ? | ?
CCSc1nc2n(n1)C(c1ccc(CC)cc1)C(C(=O)Nc1ccccc1OC)=C(C)N2 (centres undefined) | -1.3 | -26.0% | 14.0%[46.1 µM] | -24.0% | · | -13.1%
COc1ccc(C(=O)Nc2nc(-c3nnn(-c4ccc(F)cc4F)c3C)ns2)cc1 | -103.8* | ? | ? | ? | · | ?
CCOC(=O)c1c(C)oc2ccc(N(C(=O)c3ccncc3)S(=O)(=O)c3ccc(F)cc3)cc12 | -5.3 | -16.1% | -2.8%[46.1 µM] | -8.5% | ? | 6.4%
O=C(CN(C(=O)CCC(=O)Nc1nccs1)c1cccc(F)c1)NCCc1ccccc1 | -88.3* | -2.0% | ? | -7.3% | 4.5%[46.1 µM] | -3.9%
O=C1C(Br)=C(c2ccccc2)C(c2ccccc2)=C1c1ccccc1 | · | -6.9% | ? | -10.5% | ? | 3.55µM*
Cc1nn(-c2ccc(N3CCCC3)nn2)c(C)c1CCC(=O)Nc1ccc(F)c(Cl)c1 | ? | -6.2% | 28.4%[46.1 µM] | -10.2% | · | 13.8%
COc1cc(/C=N/NC(=O)c2ccc(COc3cc(C)ccc3C(C)C)cc2)cc(OC)c1O | -87.8* | -13.7% | ? | -7.2% | ? | ?
O=C(Nc1ccccc1Br)C1CC(=O)N(c2ccc3c4c(cccc24)CC3)C1 (centres undefined) | -29.3 | -13.4% | ? | -0.4% | 10µM* | -3.1%
O=c1[nH][nH]c(C(F)(F)F)c1C=NCc1cccs1 | -65.2* | · | · | · | · | -25.9%
CN(C)S(=O)(=O)Oc1ccsc1C(=O)Nc1cccc(Cl)c1Cl | -68.0* | i | ? | -15.4% | -21.5% | -29.8%
COc1cc2c(O)c3c(c(-c4ccc5c(c4)OCO5)c2cc1OC)C(=O)OC3 | -96.2* | ? | 3.66µM* | ? | 2.31µM* | ·
CCCOc1ccc(CCCN=C(N)N)cc1Cl | -73.6* | -29.6% | -0.1% | ? | ? | ?
CCc1ccc(NC(=O)CC2C(=O)N(c3cccc(C)c3)C(=O)N2Cc2ccco2)cc1 (centres undefined) | ? | -9.7% | -23.8%[46.1 µM] | -5.8% | · | -7.4%
Cc1ccc(C(=O)c2ccccc2C(=O)OCC(=O)Nc2cccc([N+](=O)[O-])c2)cc1 | -35.2 | -18.3% | -25.0% | ? | ? | -4.8%
COc1ccc2c(CC(=O)Nc3ccc(OC)c(S(=O)(=O)N4CCOCC4)c3)coc2c1 | -18.9 | i | -1.4% | -12.2% | 2.3% | 24.9%
COc1ccc(C2CC(c3ccccc3)=NN2c2ccc(S(N)(=O)=O)cc2)cc1 (centres undefined) | -0.5 | ? | ? | -20.7% | ? | -11.8%
O=C1NC(=S)S/C1=C\C=C\c1ccc([N+](=O)[O-])o1 | -99.8* | ? | ? | ? | ? | ?
O=Cc1ccc2[nH]ccc2c1 | · | -15.2% | · | -5.3% | · | ·
c1ccc(-c2sc3ccccc3c2-c2ccc(OCCN3CCCCC3)cc2)cc1 | -63.7* | -14.8% | · | -18.3% | · | -13.4%
CCC(=O)N1CCN(c2ccc(-n3c(=O)ccc4cnc5ccc(-c6cnc7ccccc7c6)cc5c43)cc2C(F)(F)F)CC1 | -83.0* | · | · | · | · | ·
Cc1ccc(-n2c(C)cc(C(=O)CSc3n[nH]c(N)n3)c2C)cc1 | -70.1* | · | ? | · | -6.7% | -8.2%
c1ncc(CCCC2CCNCC2)[nH]1 | · | · | · | · | · | -7.7%
Cc1cc(Cl)ccc1NC(=O)COC(=O)c1cc([N+](=O)[O-])ccc1N1CCOCC1 | -23.8 | i | -0.8% | -16.5% | ? | 0.0%
SMILES | HCMV inh | Vaccinia mCherry | Lassa entry inh | Vaccinia Venus | Marburg entry inh | FMDV inh
CC(C)c1ccc(NC(=O)C2Cc3ccccc3N2C(=O)c2ccccc2)cc1 (centres undefined) | ? | -15.7% | -12.4%[46.1 µM] | -15.4% | · | 0.0%
N#Cc1ccc(C(=O)Nc2ccc3c(c2)N(C2CCCC2)C(=O)c2ccccc2S3)cc1 | -31.9 | 14.4% | ? | -3.9% | · | 0.0%
Cc1cc(C(=O)COc2cccnc2[N+](=O)[O-])c(C)n1Cc1cccs1 | 14.8 | ? | ? | -21.4% | ? | 7.94µM*
O=[N+]([O-])c1ccccc1-c1cc(-c2ccccc2)on1 | 56.7 | · | · | · | · | ·
O=C(C1CCOCC1)N1CC(=O)N2[C@@H](CO)[C@H](c3ccc(Br)cc3)[C@@H]2C1 | -1.6 | · | · | · | · | ·
CCCN1C(=O)C(Cc2nc3ccccc3c(=O)n2CC)c2ccccc21 (centres undefined) | 46.9 | -1.0% | 1.9%[46.1 µM] | -14.6% | -0.1%[46.1 µM] | -21.3%
O=C1COCc2ccc(-c3ccc(Cl)cc3)cc2N1CCN1CCOCC1 | -8.7 | · | · | · | · | ·
CC(NC(=O)c1ccc(Cl)cc1Cl)C(c1ccccc1)N1CCOCC1 (centres undefined) | -66.1* | -11.3% | 13.9% | -6.5% | 7.5%[46.1 µM] | 14.4%
CCNc1ncc2nc(CCc3ccccc3)c(=O)n(Cc3ccc(F)cc3)c2n1 | · | · | · | · | · | -8.3%
C#CCOCCOCCOCCNc1nc(N2CCN(C(=O)CCCCCCCCCCNC(=O)Cn3cc(CCCCCN)nn3)CC2)nc(N2CCN(C(=O)CCCCCCCCCCNC(=O)[C@H]([C@@H](C)CC)n3cc(CCCCCN)nn3)CC2)n1 | · | ? | · | 10µM* | · | ?
CCOC(=O)[C@@H](C#N)[C@@H](Cc1ccccc1)c1ccco1 | · | · | · | · | 1.5% | ·
CCC(CC)c1nn2c(=O)cc(COc3ccc(NC(=O)c4ccc(C)cc4)cc3)nc2s1 | 2.8 | -17.1% | 4.1%[46.1 µM] | -14.3% | ? | -22.9%
COc1ccccc1-c1cc(C(=O)N/N=C/c2ccc(C)s2)c2ccccc2n1 | -23.4 | ? | 7.08µM* | -8.6% | 8.91µM* | -14.2%
CN(Cc1cccc2cnccc12)C(=O)c1cc(COc2ccc(F)cc2F)on1 | -60.1* | · | · | · | · | ?
CN(Cc1cccs1)c1nc(-c2cccnc2)nc2ccccc12 | -23.0 | -15.1% | -17.1% | -19.3% | ? | 31.6µM*
Cc1sc2ncnc(N3CCC(C(=O)Nc4ccccc4C(C)(C)C)CC3)c2c1C | -36.3 | i | -2.6%[46.1 µM] | -12.5% | ? | 25.1µM*
COCCNC(=O)C(c1ccc(C)o1)N(C(=O)c1snc(C(N)=O)c1N)c1ccc(C)c(C)c1 (centres undefined) | -65.2* | i | 2.5% | -5.2% | -1.8% | 5.9%
CCCCCCSc1cc(-c2nc3cnccn3c2NCc2ccccc2)ccc1OC | · | ? | · | -22.3% | · | 0.0%
CCn1cc(C(=O)N(C)c2cc(C)ccc2C)c2cc(OC)c(OC)cc2c1=O | -12.4 | 2.3% | 15.1%[46.1 µM] | 5.0% | ? | -19.4%
O=C(CCNC(=O)c1ccc(Br)cc1)NC1CCCc2ccccc21 (centres undefined) | -81.2* | ? | 7.08µM* | 11.0% | 2.24µM* | -6.1%
CC(=O)Nc1nc(-c2ccccc2)c(-c2ccccc2)o1 | -3.5 | -10.0% | -11.4% | -23.6% | 9.0%[46.1 µM] | -3.0%
COCc1cc(CN2CCCC2)c(O)c2ncccc12 | -95.2* | 14.1µM* | ? | ? | 25.9µM* | ·

Bioassay records deposited in PubChem BioAssay by National Center for Advancing Translational Sciences (NCATS).
